Inconclusive results are not listed. Entries that show only a call come without a potency. A number with no mark means an inactive call. Calls of active or inactive are those of the source. The call rests on the fitted dose curve; in most records, active means well fitted cell-killing curve with a large enough effect; inconclusive means small, poorly fitted or top-dose-only effect, or effect the other way; inactive means no such curve, though single readings can be large or run the other way.
Tests used:
[1] = Viability qHTS for spleen associated tyrosine kinase inhibitor (SYKi) naive MV4-11 cells (AID 1963823); further: nearly all actives have a fitted effect of over 40% in size
How it was run: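 Compounds were dispensed acoustically onto plates, MV4-11 cells (SYKi-naive) added at 500 per well, and plates incubated 72 hr at 37 C. CellTiter-Glo was added and luminescence measured after 10 min.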

[2] = Viability qHTS for spleen associated tyrosine kinase inhibitor (SYKi) drug resistant MV4-11 cells (AID 1963824); further: nearly all actives have a fitted effect of over 35% in size
How it was run: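 SYK inhibitor-resistant MV4-11 AML cells, 500 per well, added to predispensed compounds and incubated 72 hr at 37 C, 5% CO2. Viability measured by CellTiter-Glo luminescence after 10 min at room temperature.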
Potency means the concentration at half of the fitted maximal effect.

Row | SMILES | viability (% of control) [1] | viability, % of control [2] | Potency [1] | Potency [2]
1 | COc1cc(Nc2nc3c(s2)CCCC3c2ccccc2)ccc1-n1cnc(C)c1 (centres undefined) | 89.8% [at 9.25 µM] | 109% [at 9.25 µM] |  | 
2 | CC(C)(O)CC(CO)NC(=O)CC(O)CC(=O)Cc1ccccc1 (centres undefined) |  |  | inactive | inactive
3 | CCC(C)C(=O)O[C@@H]1[C@@H](O)[C@@H](O[C@H]2O[C@H](CO)[C@@H](O)[C@H](O)[C@H]2O)O[C@H](CO)[C@H]1O (some centres undefined) |  |  | inactive | inactive
4 | CC(=O)O[C@@H]1C[C@H](O)[C@@]23CO[C@H](O)[C@]1(C)C2C[C@@H](O)[C@]1(C)C3C(=O)[C@H](OC(C)=O)[C@@]2(C)[C@H](c3ccoc3)C[C@H]3O[C@]321 (some centres undefined) |  |  | 38.5 nM (active) | 34.3 nM (active)
5 | C=CC(C)(O)CC[C@@H]1[C@@]2(C)CCCC(C)(C)C2CC[C@@]1(C)O (some centres undefined) |  |  | 25900 nM (active) | 20600 nM (active)
6 | Nc1nc(N)c2nc(-c3cccc(O)c3)cnc2n1 |  |  | 1840 nM (active) | 2060 nM (active)
7 | COc1cc2c(c(OC)c1O)C(c1ccc(O)cc1)C1C(=O)OC3C(COC(=O)C1=C2)OC(CO)(OC1OC(COC(=O)/C=C/c2ccc(OC4OC(C)C(O)C(O)C4O)cc2)C(O)C(O)C1O)C3O (centres undefined) | 95.6% [at 9.25 µM] | 81.2% [at 9.25 µM] |  | 
8 | CC(C)C(CO)Nc1nc(Nc2cc(N)cc(Cl)c2)c2ncn(C(C)C)c2n1 (centres undefined) |  |  | 517 nM (active) | 820 nM (active)
9 | CC1(C)C(O)CCC2(C)C1C(O)C=C1COC(=O)C12O (centres undefined) |  |  | inactive | inactive
10 | CC(C)CC(c1c(O)c(C=O)c(O)c(C=O)c1O)C1CCC(C)(O)C2CC(C(C)(C)O)CCC12C (centres undefined) |  |  | inactive | inactive
11 | CC1(C)CC2C3=CCC4C5(C)CCC(OC6OC(C(=O)O)C(O)C(O)C6OC6OC(CO)C(O)C(O)C6OC6OC(CO)C(O)C(O)C6O)C(C)(CO)C5CCC4(C)C3(C)CCC2(C)C(OC2OCC(O)C(OC3OC(CO)C(O)C(O)C3O)C2O)C1O (centres undefined) | 96.2% [at 9.25 µM] | 112% [at 9.25 µM] |  | 
12 | CCN=C1N[C@@H]2[C@@H](O)[C@H](O)[C@@H](CO)O[C@@H]2S1 |  |  | inactive | inactive
13 | O=C1C(Cc2ccc(O)cc2)N2C(=O)CCN(C(=O)NCc3ccccc3)C2CN1Cc1cccc2ccccc12 (centres undefined) |  |  | 1460 nM (active) | 1840 nM (active)
14 | COC(=O)N/N=C/c1c[n+]([O-])c2ccccc2[n+]1[O-] |  |  | inactive | inactive
15 | C[C@@H]1O[C@@H](O[C@H]2[C@H](O[C@H]3[C@H](O[C@H]4CC[C@@]5(C)C(CC[C@]6(C)C5CC=C5[C@@H]7CC(C)(C)C[C@@H](O)[C@]7(C)CC[C@]56C)C4(C)C)O[C@H](C(=O)O)[C@@H](O)[C@@H]3O)O[C@H](C(=O)O)[C@H](O)[C@@H]2O)[C@H](O)[C@H](O)[C@H]1O (some centres undefined) | 101% [at 9.25 µM] | 89.8% [at 9.25 µM] |  | 
16 | COc1cc(N)c(Cl)cc1C(=O)NC[C@@H]1CCN2CCC[C@@H]12 |  |  | inactive | inactive
17 | CCNc1nc2c(ncn2[C@H]2C[C@H](O)[C@@H](CO)O2)c(=O)[nH]1 |  |  | inactive | inactive
18 | C=CC(C)(O)CO[C@@H]1O[C@H](CO)[C@@H](O)[C@H](O)[C@H]1O (some centres undefined) |  |  | inactive | inactive
19 | CCc1cccc(CC)c1-n1c(C=C(C)C)c(C(=O)N2CCNCC2)cc(-c2nc(-c3ccc(C(F)(F)F)cc3)cs2)c1=O |  |  | inactive | inactive
20 | C=C1CN(Cc2ccc(C(=O)Nc3ccccc3N)cc2)C(=O)c2ccccc21 |  |  | 651 nM (active) | 517 nM (active)
21 | O=C(/C=C/c1ccc(O)cc1)O[C@H]1[C@H](OC2CCCCC2O)O[C@H](CO)[C@@H](O)[C@@H]1O (some centres undefined) |  |  | inactive | inactive
22 | Clc1ccc(Nc2nc3ccccc3c3nc(C4CCCCC4)[nH]c23)cc1Cl |  |  | 18400 nM (active) | 8200 nM (active)
23 | CC1OC2O[C@H]3[C@@H](OCC(O)[C@H]3O)OC(=O)C34CCC(C)(C)CC3C3=CCC5C6(C)CC(O)C(OC7OC(CO)C(O)C(O)C7O[C@@H]7OC[C@H](OC(=O)CC(C)(O)CC(=O)OC1C(OC1OCC(O)C(O)C1O)C2O)[C@@H](O)[C@H]7O)C(C)(CO)C6CCC5(C)C3(C)CC4 (some centres undefined) |  |  | 8930 nM (active) | 7090 nM (active)
24 | COc1cc(C2Oc3c(OC)cc(CCCO)cc3C2CO)ccc1O[C@H]1O[C@H](C)[C@@H](O)[C@H](O)[C@@H]1O (some centres undefined) |  |  | inactive | inactive

Row | SMILES | viability (% of control) [1] | viability, % of control [2] | Potency [1] | Potency [2]
25 | CC(C)C1=CC2C(CC[C@]2(C)O)[C@](C)(O)CC1 (some centres undefined) |  |  | inactive | inactive
26 | CC1=C(C)C(=O)OC(C(C)C2CCC3C4C5OC5C5(O)CC(OC6OC(CO)C(OC7OC(C)C(O)C(O)C7O)C(O)C6O)CC(O)C5(C)C4CCC23C)C1 (centres undefined) |  |  | inactive | inactive
27 | CC(C)(O)C(O)C(=O)OCc1ccc(O[C@@H]2O[C@H](CO)[C@@H](O)[C@H](O)[C@H]2O)cc1 (some centres undefined) |  |  | inactive | inactive
28 | COc1cc(O)cc2c1C(=O)OC(C)C2 (centres undefined) |  |  | inactive | inactive
29 | CC(C)c1ccc2c(c1)C(O)CC1C(C)(C(=O)O)CCCC21C (centres undefined) |  |  | inactive | inactive
30 | CCc1ccc2nc(Nc3cc(Cc4ccccc4)nc(NC4CCC(O)CC4)n3)sc2c1 (centres undefined) |  |  | 8330 nM (active) | 6610 nM (active)
31 | C[C@@H]1O[C@@H](O[C@H]2[C@@H](OC(=O)[C@]34CCC(C)(C)CC3C3=CCC5[C@@]6(C)C[C@H](O)[C@H](O[C@@H]7O[C@H](C(=O)O)[C@@H](O)[C@H](O)[C@H]7O)[C@@](C)(C(=O)O)C6CC[C@@]5(C)[C@]3(C)CC4)OC[C@H](O)[C@@H]2O)[C@H](O)[C@H](O)[C@H]1O[C@@H]1OC[C@@H](O)[C@H](O)[C@H]1O (some centres undefined) | 77.1% [at 9.25 µM] | 74.1% [at 9.25 µM] |  | 
32 | CCC(C)(O)C(O)C(=O)OCc1ccc(O[C@@H]2O[C@H](CO)[C@@H](O)[C@H](O)[C@H]2O)c(OC)c1 (some centres undefined) |  |  | inactive | inactive
33 | COc1ccc(C(OC2OC(CO)C(O)C(O)C2O)C(C)O)cc1 (centres undefined) |  |  | inactive | inactive
34 | COc1ccc(C[C@H](C)NC[C@@H](O)c2ccc(O)c(NC=O)c2)cc1 |  |  | inactive | inactive
35 | O=C(CC1NCCC[C@H]1O)Cn1cnc2cc(Br)c(Cl)cc2c1=O (some centres undefined) |  |  | inactive | inactive
36 | CC1(O)CCC2C(C3C1CCC3(C)O)C2(C)C (centres undefined) |  |  | inactive | inactive
37 | COc1cc(C)c(C(=O)Oc2cc(C)c(C(=O)Oc3cc(C)c(C(=O)NC(C)C(=O)O)c(O)c3)c(O[C@@H]3O[C@H](CO)[C@@H](O)[C@H](O)[C@H]3OC(C)=O)c2)c(OC)c1 (some centres undefined) |  |  | inactive | inactive
38 | CC1(C)COC(=O)[C@@H]1O[C@@H]1O[C@H](CO)[C@@H](O)[C@H](O)[C@H]1O |  |  | inactive | inactive
39 | CC(=O)O[C@@H]1C[C@@H](OC(C)=O)C(C)(C)/C=C/[C@H](C)[C@H](OC(C)=O)[C@@]2(O)C[C@H](C)[C@H](OC(=O)c3ccccc3)[C@@H]2/C=C/1C |  |  | 968 nM (active) | 2730 nM (active)
40 | CN(C)C/C=C/C(=O)Nc1cc2c(Nc3ccc(F)c(Cl)c3)ncnc2cc1OC1CCOC1 (centres undefined) |  |  | 1160 nM (active) | 1300 nM (active)
41 | COC(=O)c1ccccc1O[C@@H]1O[C@H](CO)[C@@H](O)[C@H](O)[C@H]1O[C@@H]1O[C@@H](C)[C@H](O)[C@@H](O)[C@H]1O |  |  | inactive | inactive
42 | COC(=O)C1=COC(O[C@@H]2O[C@H](CO)[C@@H](O)[C@H](O)[C@H]2O)/C(=C\COC(=O)c2ccc(OC3OC(CO)C(O)C(O)C3O)c(OC)c2)C1CC(=O)OCCc1ccc(O)cc1 (some centres undefined) | 83.5% [at 9.25 µM] | 105% [at 9.25 µM] |  | 
43 | O=C(NCc1nc2ccccc2c(=O)n1-c1ccc(F)cc1)Nc1ccc(Cl)c(C(F)(F)F)c1 |  |  | 23100 nM (active) | 20600 nM (active)
44 | C[C@@H]1O[C@@H](O[C@H]2[C@@H]3C=CO[C@@H](O[C@@H]4O[C@H](CO)[C@@H](O)[C@H](O)[C@H]4O)[C@@H]3[C@@]3(CO)O[C@@H]23)[C@H](OC(=O)/C=C/c2ccc(O)cc2)[C@H](O)[C@H]1O |  |  | inactive | inactive
45 | C/C=C(\C)C(=O)OC[C@H]1O[C@H](O[C@H]2O[C@H](CO)[C@@H](O)[C@H](O)[C@H]2O[C@@H]2O[C@H](CO)[C@@H](O)[C@H](O)[C@H]2O)[C@H](O[C@@H]2O[C@H](CO)[C@@H](O)[C@H](O)[C@H]2O)[C@@H](O)[C@@H]1O |  |  | inactive | inactive
46 | C=C1C(=O)O[C@@H]2C[C@@H](C)[C@]34C[C@]5(C(=O)O[C@H]6CC(C)=C([C@H](C)CCCO)[C@H](OC(=O)C(C)CC)[C@H]65)[C@@H](C(C)=C3C[C@@H]12)[C@H]4OC(C)=O (some centres undefined) |  |  | 3060 nM (active) | 2430 nM (active)
47 | CC(C)C(NC(=O)c1ccc(O)cc1)C(=O)N1CCCC1C(=O)Nc1c(O)cccc1C(=O)O (centres undefined) |  |  | inactive | inactive

Source: PubChem BioAssay (NCATS)
